SMILES strings stand for the structures. Inconclusive results are not listed. A call without a number means that no potency is given here. Activity calls are given as the source filed them. Calls come from the whole dose curve; as a rule, active = well fitted activation curve with a large enough effect; inconclusive = small, poorly fitted or top-dose-only effect; inactive = flat fitted curve, though single readings scatter.

A short description of this assay: Cell viability assay for measurement of the protective activity of small molecules against cell death caused by Zika virus infection in human astrocytoma cells. The following applies: SNB-19 Zika virus cytoprotection, ATP luminescence, 72 h; series mostly up to 46.1 µM. The source says:
National Center for Advancing Translational Sciences [NCATS] Johns Hopkins University School of Medicine Florida State University Assay Overview: Zika virus infection causes cell death in certain cell types including human neural progenitor cells (hNPCs), astrocytes, and astrocytoma cell line (SNB-19). This cell viability assay measures the ATP content (level) in human astrocytoma cells (SNB-19) using a luminescence readout that is proportional to viable cell numbers. Decrease in the luminescence signal after Zika virus infection indicates the cell death caused by Zika virus. Small molecule inhibitors […] the decreased luminescence signal after Zika virus infection, indicating the protective effect of that small molecule on the cell death caused by Zika virus infection. This observed protective effect of small molecules against Zika virus induced cell death may result from inhibition of virus replication or cellular response to the virus infection.
Assay Protocol Summary: The medium for SNB-19 cells is composed of RPMI 1640 (ATCC, Cat.# 30-2001), 10% fetal bovine serum (FBS) (GE healthcare Life Sciences, Cat.# SH30071.03), and 1% Pen/Strep (Gibco, Cat.# 15140-122). The ATP content assay kit (PerkinElmer, Cat.# 6016731) was used to determine cell viability. The reagent was reconstituted and prepared as described by the manufacturer. Cells were seeded in 384- or 1536-well assay plates and cultured at 37 C with 5% CO2 for 16 to 20 hours. The typical cell seeding density in the 1536-well plate assay is 250 cells/well in 3ul medium for SNB-19 cells in tissue culture treated plates. Compounds were added to cells and incubated for one hour before addition of ZIKV solution to cells (2 FFU/cell). After incubation at 37 C with 5% CO2 for 72 hours, the reagent mixture of the ATP content assay kit was added to each well, followed by incubation at room temperature for 10 minutes. The luminescence intensity of the assay plates was measured using a ViewLux plate reader (PerkinElmer). […] The percentage inhibitions of the decreased cell viability by small molecule inhibitors were then calculated.
Turning to `O=C(Nc1ccc(Br)cc1)c1cc(Br)cc(Br)c1O`, the Potency entry is “inactive”.

For the compound `CC(C)[C@H]1C(=O)N[C@H](CO)Cc2c[nH]c3cccc(c23)N1C`, the Potency was 2.45 µM (active).

Consider `CC(C)N[C@@H]1CCn2c(=O)[nH]c3cccc(c32)[C@@H]1O`, for which the Potency entry was “inactive”.

Take `O=c1c2ccccc2[se]n1-c1ccccc1`: the Potency entry is “inactive”. Under `CN1CC[C@@]2(C)c3cc(OC(=O)Nc4ccccc4)ccc3N(C)[C@@H]12` stands “inactive”; under `S=C(SSC(=S)N1CCCCC1)N1CCCCC1`, 17.3 µM (active); under `COP(=S)(OC)SCN1C(=O)c2ccccc2C1=O`, “inactive”. Under `O=C1CCC[C@@H]2[C@H]3CCCN4CCC[C@@H](CN12)[C@@H]34` stands “inactive”; under `Cc1ccc([N+](=O)[O-])[c]2c1[O][Hg]2`, “inactive”. The result for `CN1CC(=O)N2C(Cc3c([nH]c4ccccc34)[C@H]2c2ccc3c(c2)OCO3)C1=O` (stereo partly drawn) reads “inactive”. In the case of `COc1cccc2c1C(=O)c1c(O)c3c(c(O)c1C2=O)C[C@@](O)(C(=O)CO)CC3OC1CC(N2CCOC(OC)C2)C(O)C(C)O1` (stereo partly drawn), the Potency is 0.388 µM (active). In the case of `O=S(=O)(CC1CS1)c1ccc(Oc2ccccc2)cc1` (stereo not drawn), the Potency entry was “inactive”.

Turning to `CC(=C(CCOC(=O)C(C)C)SSC(CCOC(=O)C(C)C)=C(C)N(C=O)Cc1cnc(C)nc1N)N(C=O)Cc1cnc(C)nc1N`, the Potency result was “inactive”.

The values are drawn from PubChem BioAssay AID1224854 (National Center for Advancing Translational Sciences (NCATS), 2016).
